Source: PubChem BioAssay
A number with no mark means an inactive call. Activity calls are given as the source filed them.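 The calls were made as follows, unless noted: active = compound that reduces growth-factor-driven endothelial tube area in a mixed cell culture, no cutoff stated; inactive = the rest.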

assay: growth inhibition of GSK3B-pretreated HCT116 cells – cell-based, CellTiter-Glo, 0.2 to 20 µM (AID 1117336;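 active = compounds lowering colon cancer cell viability after pretreatment blocking the GSK3B kinase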); settings: HCT116 viability after GSK3B inhibitor, at 20 µM, active compounds read high

First: O=C(O)c1cc(O)c(O)c(O)c1
Second: C[C@@](Cc1ccc(O)c(O)c1)(NN)C(=O)O
The viability decrease of the first is lower: 44.8% for the first, 48.3% for the second.

First: Cc1c(C(N)=O)cc([N+](=O)[O-])cc1[N+](=O)[O-]
Second: Nc1ccc(S(=O)(=O)Nc2ccc(Cl)nn2)cc1
The viability decrease of the first is higher: 13.7% for the first, 6.1% for the second.

Going from `CCCc1cc(C(N)=S)ccn1` to `CCCCOc1ccc(CC(=O)NO)cc1`, the viability decrease rises from -13.4% to 24.3%.

Going from `C[N+]12CCC(CC1)C(OC(=O)C(O)(c1ccccc1)c1ccccc1)C2` (stereo unspecified) to `CN1CCCN=C1COC(=O)C(O)(c1ccccc1)C1CCCCC1` (stereo unspecified), the viability decrease falls from -30.2% to -83%.

First: C=CCSCC1Nc2cc(Cl)c(S(N)(=O)=O)cc2S(=O)(=O)N1 (stereo unspecified)
Second: C=CCc1ccc(O)c(OC)c1
The viability decrease of the first is lower: -11% for the first, 22.5% for the second.

Compared with `CCOc1ccc(Cc2nccc3cc(OCC)c(OCC)cc23)cc1OCC`, `COc1ccc(-c2cc(C(F)F)nn2-c2ccc(S(N)(=O)=O)cc2)cc1F` is higher in viability decrease: -83% for the first, -65.6% for the second.

Compared with `O=C1C(O)=C(O)C(=O)C(O)=C1O`, `O=C1c2cccc(O)c2C(=O)c2c(O)cccc21` is higher in viability decrease: -21% for the first, 21.4% for the second.

Compared with `COc1ccc(C2C(=O)c3ccccc3C2=O)cc1`, `Nc1ccc(N=Nc2ccccc2)c(N)n1` is lower in viability decrease: 48.4% for the first, 43.4% for the second.

Compared with `O=C(O)c1ccccc1OP(=O)(O)O`, `CC(=O)Nc1ccccc1` is higher in viability decrease: -21.3% for the first, -5.1% for the second.

Going from `Cc1c(NC(=O)c2cccnc2)c(=O)n(-c2ccccc2)n1C` to `Cc1c(NC(C)C)c(=O)n(-c2ccccc2)n1C`, the viability decrease rises from -14.1% to 3.8%.

Compared with `Cc1cc(=O)[nH]c(=S)[nH]1`, `Cc1cc(C)cc(OCC2CNC(=O)O2)c1` (stereo unspecified) is higher in viability decrease: 0.65% for the first, 4.3% for the second.

Going from `COc1cccc(OC)c1C(=O)N[C@@H]1C(=O)N2[C@@H]1SC(C)(C)[C@@H]2C(=O)O` to `Cc1onc(-c2ccccc2)c1C(=O)N[C@@H]1C(=O)N2[C@@H]1SC(C)(C)[C@@H]2C(=O)O`, the viability decrease rises from -3.9% to 0.4%.

Compared with `CC1(C)O[C@@H]2C[C@H]3[C@@H]4C[C@H](F)C5=CC(=O)CC[C@]5(C)[C@H]4[C@@H](O)C[C@]3(C)[C@]2(C(=O)CO)O1`, `CCC(=O)O[C@H]1[C@H](O[C@@H]2[C@@H](C)[C@H](O[C@H]3C[C@@](C)(OC)[C@@H](O)[C@H](C)O3)[C@@H](C)C(=O)O[C@H](CC)[C@@](C)(O)[C@H](O)[C@@H](C)C(=O)[C@H](C)C[C@@]2(C)O)O[C@H](C)C[C@@H]1N(C)C` is lower in viability decrease: 0.8% for the first, -28.1% for the second.

First: COc1cc(NS(=O)(=O)c2ccc(N)cc2)ncn1
Second: O=C(O)c1ccccc1C(=O)Nc1ccc(S(=O)(=O)Nc2nccs2)cc1
The viability decrease of the first is higher: 16.8% for the first, -13.1% for the second.

Compared with `CC(=O)Nc1ccc(OCC(O)CNC(C)C)cc1` (stereo unspecified), `CC[C@]12CCCN3CCc4c(n(c5ccccc45)[C@@](O)(C(=O)OC)C1)[C@@H]32` is lower in viability decrease: 4.2% for the first, -2.5% for the second.

Compared with `Cc1c(N(C)CS(=O)(=O)O)c(=O)n(-c2ccccc2)n1C`, `O=C(CCCCC(=O)Nc1c(I)cc(I)c(C(=O)O)c1I)Nc1c(I)cc(I)c(C(=O)O)c1I` is lower in viability decrease: 1.05% for the first, -15.2% for the second.

In the case of `CCCCC(CC)CN1CN(CC(CC)CCCC)CC(C)(N)C1` (stereo unspecified), the viability decrease is reported as 79.6% (active).
With `Oc1c(Cl)cc(Cl)cc1Sc1cc(Cl)cc(Cl)c1O` the viability decrease was 99.2% (active).
In the case of `Oc1ccc(Cl)c2cccnc12`, the viability decrease is reported as 57.1% (active).
In the case of `COc1ccc2cc1Oc1ccc(cc1)C[C@H]1c3c(cc4c(c3Oc3cc5c(cc3OC)CCN(C)[C@@H]5C2)OCO4)CCN1C`, the viability decrease is reported as 98.1% (active).
For `O=C(OCC(O)CO)c1ccccc1Nc1ccnc2cc(Cl)ccc12` (stereo unspecified), the viability decrease was 53.3% (active).
For `CC(=O)N(O)CCCCCNC(=O)CCC(=O)N(O)CCCCCNC(=O)CCC(=O)N(O)CCCCCN`, the viability decrease was 56.1% (active).

assay: inhibition of endothelial tube formation, primary screen, imaging, VEGF stimulated, CD31 staining, tube area, NPC library (AID 1117340); settings: VEGF-stimulated ADSC/ECFC co-culture, at 10 µM, active compounds read high

Compared with `O=C(O)c1cc(O)c(O)c(O)c1`, `C[C@@](Cc1ccc(O)c(O)c1)(NN)C(=O)O` is lower in tube area decrease: -2.4% for the first, -3.9% for the second.

Going from `Cc1c(C(N)=O)cc([N+](=O)[O-])cc1[N+](=O)[O-]` to `Nc1ccc(S(=O)(=O)Nc2ccc(Cl)nn2)cc1`, the tube area decrease rises from -5.4% to 12.6%.

First: CCCc1cc(C(N)=S)ccn1
Second: CCCCOc1ccc(CC(=O)NO)cc1
The tube area decrease of the first is higher: 1% for the first, -1.4% for the second.

Going from `CCCCC(CC)CN1CN(CC(CC)CCCC)CC(C)(N)C1` (stereo unspecified) to `CCOc1ccc(Cc2nccc3cc(OCC)c(OCC)cc23)cc1OCC`, the tube area decrease rises from 16% to 39.2%.

Going from `C[N+]12CCC(CC1)C(OC(=O)C(O)(c1ccccc1)c1ccccc1)C2` (stereo unspecified) to `CN1CCCN=C1COC(=O)C(O)(c1ccccc1)C1CCCCC1` (stereo unspecified), the tube area decrease falls from 0.5% to -29%.

Going from `C=CCSCC1Nc2cc(Cl)c(S(N)(=O)=O)cc2S(=O)(=O)N1` (stereo unspecified) to `C=CCc1ccc(O)c(OC)c1`, the tube area decrease falls from -0.7% to -3.7%.

Going from `O=C1C(O)=C(O)C(=O)C(O)=C1O` to `O=C1c2cccc(O)c2C(=O)c2c(O)cccc21`, the tube area decrease rises from -10.5% to 6%.

Compared with `Oc1ccc(Cl)c2cccnc12`, `Cc1c(NC(=O)c2cccnc2)c(=O)n(-c2ccccc2)n1C` is lower in tube area decrease: 11.9% for the first, 7.1% for the second.

Compared with `COc1ccc(C2C(=O)c3ccccc3C2=O)cc1`, `COc1ccc(-c2cc(C(F)F)nn2-c2ccc(S(N)(=O)=O)cc2)cc1F` is higher in tube area decrease: -33.4% for the first, 10.3% for the second.

Compared with `O=C(O)c1ccccc1OP(=O)(O)O`, `CC(=O)Nc1ccccc1` is higher in tube area decrease: -18.8% for the first, -10.1% for the second.

First: Nc1ccc(N=Nc2ccccc2)c(N)n1
Second: Cc1c(NC(C)C)c(=O)n(-c2ccccc2)n1C
The tube area decrease of the first is higher: 36.8% for the first, 4% for the second.

Going from `O=C(OCC(O)CO)c1ccccc1Nc1ccnc2cc(Cl)ccc12` (stereo unspecified) to `O=C(O)c1ccccc1C(=O)Nc1ccc(S(=O)(=O)Nc2nccs2)cc1`, the tube area decrease rises from -3.6% to 3.3%.

Compared with `Cc1cc(=O)[nH]c(=S)[nH]1`, `Cc1cc(C)cc(OCC2CNC(=O)O2)c1` (stereo unspecified) is higher in tube area decrease: -25.4% for the first, 12.5% for the second.

First: COc1cccc(OC)c1C(=O)N[C@@H]1C(=O)N2[C@@H]1SC(C)(C)[C@@H]2C(=O)O
Second: Cc1onc(-c2ccccc2)c1C(=O)N[C@@H]1C(=O)N2[C@@H]1SC(C)(C)[C@@H]2C(=O)O
The tube area decrease of the first is lower: -4.7% for the first, -1.6% for the second.

Going from `CC1(C)O[C@@H]2C[C@H]3[C@@H]4C[C@H](F)C5=CC(=O)CC[C@]5(C)[C@H]4[C@@H](O)C[C@]3(C)[C@]2(C(=O)CO)O1` to `CCC(=O)O[C@H]1[C@H](O[C@@H]2[C@@H](C)[C@H](O[C@H]3C[C@@](C)(OC)[C@@H](O)[C@H](C)O3)[C@@H](C)C(=O)O[C@H](CC)[C@@](C)(O)[C@H](O)[C@@H](C)C(=O)[C@H](C)C[C@@]2(C)O)O[C@H](C)C[C@@H]1N(C)C`, the tube area decrease rises from -40.9% to 5.5%.

Compared with `COc1cc(NS(=O)(=O)c2ccc(N)cc2)ncn1`, `Cc1c(N(C)CS(=O)(=O)O)c(=O)n(-c2ccccc2)n1C` is lower in tube area decrease: 1.4% for the first, -53.1% for the second.

First: CC(=O)Nc1ccc(OCC(O)CNC(C)C)cc1 (stereo unspecified)
Second: CC[C@]12CCCN3CCc4c(n(c5ccccc45)[C@@](O)(C(=O)OC)C1)[C@@H]32
The tube area decrease of the first is lower: -0.3% for the first, 25.6% for the second.

For `O=C(CCCCC(=O)Nc1c(I)cc(I)c(C(=O)O)c1I)Nc1c(I)cc(I)c(C(=O)O)c1I`, the tube area decrease was 5.5%.

For `Oc1c(Cl)cc(Cl)cc1Sc1cc(Cl)cc(Cl)c1O`, the tube area decrease was 103% (active).
In the case of `COc1ccc2cc1Oc1ccc(cc1)C[C@H]1c3c(cc4c(c3Oc3cc5c(cc3OC)CCN(C)[C@@H]5C2)OCO4)CCN1C`, the tube area decrease is reported as 108% (active).
With `CC(=O)N(O)CCCCCNC(=O)CCC(=O)N(O)CCCCCNC(=O)CCC(=O)N(O)CCCCCN` the tube area decrease was 83% (active).
